Experiment in all cases: PBM; 200 nM protein, PBS
Common to all, as to conditions: dsDNA, one strand shown

The target in experiment [1] is HOXB4 (Homo sapiens, UniProt P17483 148-234).
The target in experiment [2] is HOXB4 (Homo sapiens, UniProt P17483 148-234, V174I).
Experiment [3] deals with MSX2 (Homo sapiens, UniProt P35548 130-214, R199I).
Experiment [4] deals with MSX2 (Homo sapiens, UniProt P35548 130-214).
The target of experiment [5] is MSX2 (Homo sapiens, UniProt P35548 130-214, F161Y).
The target in experiment [6] is ALX3 (Homo sapiens, UniProt O95076 139-225, N203Q).
The target in experiment [7] is ALX3 (Homo sapiens, UniProt O95076 139-225).
Experiment [8] concerns the target ALX3 (Homo sapiens, UniProt O95076 139-225, L168Q).
Experiment [9] concerns the target ALX3 (Homo sapiens, UniProt O95076 139-225, L168V).
Experiment [10] concerns the target ALX3 (Homo sapiens, UniProt O95076 139-225, N203S).
For another experiment, the target named is HOXD13 (Homo sapiens, UniProt P35453 263-343, T313R).
The target in experiment [11] is T1, NKX2-6 (Homo sapiens, UniProt A6NCS4 118-204).
T1 sequence: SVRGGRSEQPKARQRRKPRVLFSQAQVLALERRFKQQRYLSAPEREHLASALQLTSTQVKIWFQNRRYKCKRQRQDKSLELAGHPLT

Experiment [12] has as its target T2, NKX2-6 (Homo sapiens, UniProt A6NCS4 118-204, F151L).
T2 sequence: T1 sequence with F34L

Another experiment deals with PITX2 (Homo sapiens, UniProt Q99697 72-157).
The target in experiment [13] is T3, PAX4 (Homo sapiens, UniProt O43316 9-242, F177V).
T3 sequence: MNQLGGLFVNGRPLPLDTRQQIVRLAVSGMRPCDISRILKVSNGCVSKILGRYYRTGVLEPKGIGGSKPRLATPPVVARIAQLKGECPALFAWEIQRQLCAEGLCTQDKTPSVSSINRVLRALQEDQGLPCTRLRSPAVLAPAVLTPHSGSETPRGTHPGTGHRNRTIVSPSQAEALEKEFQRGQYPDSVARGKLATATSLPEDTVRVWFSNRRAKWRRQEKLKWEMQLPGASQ

Experiment [14] addresses T4, PAX4 (Homo sapiens, UniProt O43316 9-242, F177Y).
T4 sequence: T3 sequence with V169Y

Experiment [15] addresses CRX (Homo sapiens, UniProt O43186 26-111, R41L).
Experiment [16] has as its target SHOX (Homo sapiens, UniProt O15266 103-189).
Experiment [17] concerns the target CRX (Homo sapiens, UniProt O43186 26-111).
The target of experiment [18] is CRX (Homo sapiens, UniProt O43186 26-111, E42D).
Experiment [19] addresses SHOX (Homo sapiens, UniProt O15266 103-189, R173C).

Where a chain is given by its changes, count along the chain named.

Sequence of CRX (Homo sapiens, UniProt O43186 26-111, R41L) (O43186 26-111 R41L): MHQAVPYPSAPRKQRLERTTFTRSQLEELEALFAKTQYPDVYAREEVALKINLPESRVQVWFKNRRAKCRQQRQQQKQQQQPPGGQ
Sequence of HOXB4 (Homo sapiens, UniProt P17483 148-234) (P17483 148-234): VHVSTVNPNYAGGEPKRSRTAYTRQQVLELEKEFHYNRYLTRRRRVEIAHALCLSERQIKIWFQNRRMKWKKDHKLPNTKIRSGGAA
Sequence of SHOX (Homo sapiens, UniProt O15266 103-189) (O15266 103-189): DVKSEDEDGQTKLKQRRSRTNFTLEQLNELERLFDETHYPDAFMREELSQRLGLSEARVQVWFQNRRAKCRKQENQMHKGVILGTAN
Sequence of HOXB4 (Homo sapiens, UniProt P17483 148-234, V174I) (P17483 148-234 V174I): as the sequence (P17483 148-234) above, with V27I counted along it
Sequence of ALX3 (Homo sapiens, UniProt O95076 139-225, N203S) (O95076 139-225 N203S): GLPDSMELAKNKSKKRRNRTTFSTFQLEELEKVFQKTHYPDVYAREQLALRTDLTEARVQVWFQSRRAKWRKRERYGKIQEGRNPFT
Sequence of CRX (Homo sapiens, UniProt O43186 26-111) (O43186 26-111): as the sequence (O43186 26-111 R41L) above, with L16R counted along it
Sequence of ALX3 (Homo sapiens, UniProt O95076 139-225, N203Q) (O95076 139-225 N203Q): as the sequence (O95076 139-225 N203S) above, with S65Q counted along it
Sequence of CRX (Homo sapiens, UniProt O43186 26-111, E42D) (O43186 26-111 E42D): as the sequence (O43186 26-111 R41L) above, with L16R, E17D counted along it
Sequence of MSX2 (Homo sapiens, UniProt P35548 130-214, R199I) (P35548 130-214 R199I): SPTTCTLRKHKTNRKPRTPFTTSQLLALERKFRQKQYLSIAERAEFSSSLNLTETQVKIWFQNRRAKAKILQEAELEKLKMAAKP
Sequence of MSX2 (Homo sapiens, UniProt P35548 130-214, F161Y) (P35548 130-214 F161Y): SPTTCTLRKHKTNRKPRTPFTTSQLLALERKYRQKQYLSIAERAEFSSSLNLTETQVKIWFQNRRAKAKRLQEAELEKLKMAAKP
Sequence of MSX2 (Homo sapiens, UniProt P35548 130-214) (P35548 130-214): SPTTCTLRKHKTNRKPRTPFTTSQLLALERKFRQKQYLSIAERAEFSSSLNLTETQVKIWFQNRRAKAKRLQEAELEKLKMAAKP
Sequence of ALX3 (Homo sapiens, UniProt O95076 139-225) (O95076 139-225): as the sequence (O95076 139-225 N203S) above, with S65N counted along it
Sequence of HOXD13 (P35453 263-343 T313R): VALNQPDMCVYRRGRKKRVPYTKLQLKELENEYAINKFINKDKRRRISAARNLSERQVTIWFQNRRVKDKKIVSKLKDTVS
Sequence of ALX3 (Homo sapiens, UniProt O95076 139-225, L168Q) (O95076 139-225 L168Q): as the sequence (O95076 139-225 N203S) above, with L30Q, S65N counted along it
Sequence of SHOX (Homo sapiens, UniProt O15266 103-189, R173C) (O15266 103-189 R173C): as the sequence (O15266 103-189) above, with R71C counted along it
Sequence of ALX3 (Homo sapiens, UniProt O95076 139-225, L168V) (O95076 139-225 L168V): as the sequence (O95076 139-225 N203S) above, with L30V, S65N counted along it

Turning to CGTGCCGC, the binding signal was 7.33 upbm affinity estimate (log intensity, higher = more binding, comparable within an allelic series) in the experiment with HOXB4 [1]; 7.57 upbm affinity estimate (log intensity, higher = more binding, comparable within an allelic series) in the experiment with HOXB4 [2]; 9.41 upbm affinity estimate (log intensity, higher = more binding, comparable within an allelic series) with MSX2 [3]; 9.35 upbm affinity estimate (log intensity, higher = more binding, comparable within an allelic series) in the experiment with MSX2 [4]; 9.43 upbm affinity estimate (log intensity, higher = more binding, comparable within an allelic series) with MSX2 [5].

Consider CAGGACGC, for which the binding signal was 7.75 upbm affinity estimate (log intensity, higher = more binding, comparable within an allelic series) with HOXB4 [1] and 7.46 upbm affinity estimate (log intensity, higher = more binding, comparable within an allelic series) in the experiment with HOXB4 [2].

As to CCGGGTTC, the binding signal is 7.62 upbm affinity estimate (log intensity, higher = more binding, comparable within an allelic series) in the experiment with HOXB4 [1] and 7.65 upbm affinity estimate (log intensity, higher = more binding, comparable within an allelic series) with HOXB4 [2].

On to ACGCAATA, for which the binding signal is 9.72 upbm affinity estimate (log intensity, higher = more binding, comparable within an allelic series) with HOXB4 [1] and 9.78 upbm affinity estimate (log intensity, higher = more binding, comparable within an allelic series) with HOXB4 [2].

Turning to AGATGATG, the binding signal with HOXB4 [1] was 10.8 upbm affinity estimate (log intensity, higher = more binding, comparable within an allelic series); in the experiment with HOXB4 [2] it was 11.1 upbm affinity estimate (log intensity, higher = more binding, comparable within an allelic series).

Regarding AGGTCCAC, the binding signal is 7.8 upbm affinity estimate (log intensity, higher = more binding, comparable within an allelic series) with HOXB4 [1] and 7.65 upbm affinity estimate (log intensity, higher = more binding, comparable within an allelic series) in the experiment with HOXB4 [2].

Take CTGGGGGA: the binding signal with HOXB4 [1] is 7.75 upbm affinity estimate (log intensity, higher = more binding, comparable within an allelic series); with HOXB4 [2], 7.53 upbm affinity estimate (log intensity, higher = more binding, comparable within an allelic series); with ALX3 [6] it was 7.77 upbm affinity estimate (log intensity, higher = more binding, comparable within an allelic series); in the experiment with ALX3 [7] it was 7.77 upbm affinity estimate (log intensity, higher = more binding, comparable within an allelic series); with ALX3 [8], 7.72 upbm affinity estimate (log intensity, higher = more binding, comparable within an allelic series); in the experiment with ALX3 [9] it was 7.67 upbm affinity estimate (log intensity, higher = more binding, comparable within an allelic series). Moreover, the binding signal with ALX3 [10] was 7.72 upbm affinity estimate (log intensity, higher = more binding, comparable within an allelic series).

In the case of CCCGAGGA, the binding signal with HOXB4 [1] is 7.28 upbm affinity estimate (log intensity, higher = more binding, comparable within an allelic series); in the experiment with HOXB4 [2], 7.6 upbm affinity estimate (log intensity, higher = more binding, comparable within an allelic series).

On to AATCAAGG, for which the binding signal with HOXB4 [1] is 10.3 upbm affinity estimate (log intensity, higher = more binding, comparable within an allelic series); in the experiment with HOXB4 [2], 10.5 upbm affinity estimate (log intensity, higher = more binding, comparable within an allelic series).

Take GAACATAA: the binding signal in the experiment with HOXB4 [1] is 10.5 upbm affinity estimate (log intensity, higher = more binding, comparable within an allelic series); in the experiment with HOXB4 [2], 10.7 upbm affinity estimate (log intensity, higher = more binding, comparable within an allelic series).

For ATGAGTTA, the binding signal with HOXB4 [1] is 10.4 upbm affinity estimate (log intensity, higher = more binding, comparable within an allelic series); in the experiment with HOXB4 [2], 10.6 upbm affinity estimate (log intensity, higher = more binding, comparable within an allelic series).

Take ACTAATAA: the binding signal is 12 upbm affinity estimate (log intensity, higher = more binding, comparable within an allelic series) with HOXB4 [1]; 12.5 upbm affinity estimate (log intensity, higher = more binding, comparable within an allelic series) in the experiment with HOXB4 [2]; 8.53 upbm affinity estimate (log intensity, higher = more binding, comparable within an allelic series) with ALX3 [6].

Consider CGGTCACG, for which the binding signal was 7.89 upbm affinity estimate (log intensity, higher = more binding, comparable within an allelic series) with HOXB4 [1] and 7.75 upbm affinity estimate (log intensity, higher = more binding, comparable within an allelic series) with HOXB4 [2].

Turning to GCTCCCCC, the binding signal with HOXB4 [1] was 7.43 upbm affinity estimate (log intensity, higher = more binding, comparable within an allelic series); with HOXB4 [2] it was 7.43 upbm affinity estimate (log intensity, higher = more binding, comparable within an allelic series).

Regarding GCTGGCGA, the binding signal in the experiment with HOXB4 [1] is 7.41 upbm affinity estimate (log intensity, higher = more binding, comparable within an allelic series); with HOXB4 [2] it was 7.45 upbm affinity estimate (log intensity, higher = more binding, comparable within an allelic series).

Regarding AGCCCCCA, the binding signal is 7.49 upbm affinity estimate (log intensity, higher = more binding, comparable within an allelic series) in the experiment with HOXB4 [1] and 7.6 upbm affinity estimate (log intensity, higher = more binding, comparable within an allelic series) with HOXB4 [2].

Turning to CCGTTATC, the binding signal with HOXB4 [1] is 9.78 upbm affinity estimate (log intensity, higher = more binding, comparable within an allelic series); in the experiment with HOXB4 [2], 9.74 upbm affinity estimate (log intensity, higher = more binding, comparable within an allelic series).

Regarding AAATGTTA, the binding signal with HOXB4 [1] was 10.3 upbm affinity estimate (log intensity, higher = more binding, comparable within an allelic series); with HOXB4 [2] it was 10.4 upbm affinity estimate (log intensity, higher = more binding, comparable within an allelic series).

As for AATATAAA, the binding signal in the experiment with HOXD13 was 10.7 upbm affinity estimate (log intensity, higher = more binding, comparable within an allelic series).

As for CCCGAGCC, the binding signal with NKX2-6 [11] was 9.42 upbm affinity estimate (log intensity, higher = more binding, comparable within an allelic series); with NKX2-6 [12], 9.3 upbm affinity estimate (log intensity, higher = more binding, comparable within an allelic series).

With ATTAAAGC, the binding signal in the experiment with NKX2-6 [11] was 11.1 upbm affinity estimate (log intensity, higher = more binding, comparable within an allelic series).

For CCGTGCGC, the binding signal in the experiment with PITX2 was 7.97 upbm affinity estimate (log intensity, higher = more binding, comparable within an allelic series).

On to GATTATTA, for which the binding signal with PAX4 [13] is 10.6 upbm affinity estimate (log intensity, higher = more binding, comparable within an allelic series); in the experiment with PAX4 [14], 11 upbm affinity estimate (log intensity, higher = more binding, comparable within an allelic series).

As to CTTAAGCA, the binding signal with CRX [15] is 10.3 upbm affinity estimate (log intensity, higher = more binding, comparable within an allelic series).

With AGCATTAG, the binding signal with CRX [15] was 10.1 upbm affinity estimate (log intensity, higher = more binding, comparable within an allelic series).

Consider ATTACTTA, for which, in the experiment with ALX3 [10], the binding signal was 8.71 upbm affinity estimate (log intensity, higher = more binding, comparable within an allelic series).

On to GATTAATC, for which the binding signal with SHOX [16] is 10.2 upbm affinity estimate (log intensity, higher = more binding, comparable within an allelic series); with CRX [17], 13.2 upbm affinity estimate (log intensity, higher = more binding, comparable within an allelic series); with CRX [18], 13 upbm affinity estimate (log intensity, higher = more binding, comparable within an allelic series); with PITX2 it was 12.9 upbm affinity estimate (log intensity, higher = more binding, comparable within an allelic series); with CRX [15], 12.9 upbm affinity estimate (log intensity, higher = more binding, comparable within an allelic series).

Regarding TAACGACA, in the experiment with SHOX [16], the binding signal was 8.33 upbm affinity estimate (log intensity, higher = more binding, comparable within an allelic series).

CCTGCCTC: the binding signal with SHOX [16] was 7.13 upbm affinity estimate (log intensity, higher = more binding, comparable within an allelic series); with CRX [17] it was 8.19 upbm affinity estimate (log intensity, higher = more binding, comparable within an allelic series); with CRX [18] it was 8.2 upbm affinity estimate (log intensity, higher = more binding, comparable within an allelic series); with MSX2 [3] it was 9.6 upbm affinity estimate (log intensity, higher = more binding, comparable within an allelic series); in the experiment with SHOX [19], 7.13 upbm affinity estimate (log intensity, higher = more binding, comparable within an allelic series); with MSX2 [4] it was 9.51 upbm affinity estimate (log intensity, higher = more binding, comparable within an allelic series). The binding signal with MSX2 [5] is 9.51 upbm affinity estimate (log intensity, higher = more binding, comparable within an allelic series); in the experiment with CRX [15], 8.18 upbm affinity estimate (log intensity, higher = more binding, comparable within an allelic series).
